Some targets named below: CRX (Homo sapiens, UniProt O43186 26-111); PITX2 (Homo sapiens, UniProt Q99697 72-157); HOXB9 (Homo sapiens, UniProt P17482 171-250, T197M).
Test in all cases: PBM; 200 nM protein, PBS
Holding throughout (settings): dsDNA, one strand shown

Experiment [1] has as its target HOXC10 (Homo sapiens, UniProt Q9NYD6 254-340, K271E).
Experiment [2] concerns the target HESX1 (Homo sapiens, UniProt Q9UBX0 95-180, R109Q).
Experiment [3] addresses HESX1 (Homo sapiens, UniProt Q9UBX0 95-180, P111T).
The target of experiment [4] is HOXC10 (Homo sapiens, UniProt Q9NYD6 254-340).
In experiment [5] the target is HOXC9 (Homo sapiens, UniProt P31274 178-260, K195R).
For experiment [6], the target named is HOXC9 (Homo sapiens, UniProt P31274 178-260).
The target of experiment [7] is HOXC9 (Homo sapiens, UniProt P31274 178-260, R193K).
The target in experiment [8] is HOXC9 (Homo sapiens, UniProt P31274 178-260, R222W).
HOXC9 (Homo sapiens, UniProt P31274 178-260, R222W), sequence (P31274 178-260 R222W): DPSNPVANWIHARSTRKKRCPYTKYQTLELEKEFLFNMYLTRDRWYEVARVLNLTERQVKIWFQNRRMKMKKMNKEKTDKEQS

CRX, sequence (O43186 26-111): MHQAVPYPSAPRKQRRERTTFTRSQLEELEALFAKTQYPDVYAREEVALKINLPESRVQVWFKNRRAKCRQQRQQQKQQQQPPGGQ
HOXB9, sequence (P17482 171-250 T197M): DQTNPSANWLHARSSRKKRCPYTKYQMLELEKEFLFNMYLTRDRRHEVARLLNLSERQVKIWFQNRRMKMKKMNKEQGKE
HOXC10 (Homo sapiens, UniProt Q9NYD6 254-340, K271E), sequence (Q9NYD6 254-340 K271E): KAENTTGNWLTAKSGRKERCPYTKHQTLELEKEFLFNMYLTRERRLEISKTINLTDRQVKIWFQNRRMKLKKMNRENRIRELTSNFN
HESX1 (Homo sapiens, UniProt Q9UBX0 95-180, R109Q), sequence (Q9UBX0 95-180 R109Q): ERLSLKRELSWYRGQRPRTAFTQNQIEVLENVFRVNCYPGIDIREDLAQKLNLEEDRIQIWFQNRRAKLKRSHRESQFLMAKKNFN
HOXC10 (Homo sapiens, UniProt Q9NYD6 254-340), sequence (Q9NYD6 254-340): as the sequence (Q9NYD6 254-340 K271E) above, with E18K counted along it
HESX1 (Homo sapiens, UniProt Q9UBX0 95-180, P111T), sequence (Q9UBX0 95-180 P111T): as the sequence (Q9UBX0 95-180 R109Q) above, with Q15R, P17T counted along it
HOXC9 (Homo sapiens, UniProt P31274 178-260), sequence (P31274 178-260): as the sequence (P31274 178-260 R222W) above, with W45R counted along it
HOXC9 (Homo sapiens, UniProt P31274 178-260, K195R), sequence (P31274 178-260 K195R): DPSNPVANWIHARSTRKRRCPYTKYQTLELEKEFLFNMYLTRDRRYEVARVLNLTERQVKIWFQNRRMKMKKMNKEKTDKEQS
HOXC9 (Homo sapiens, UniProt P31274 178-260, R193K), sequence (P31274 178-260 R193K): as the sequence (P31274 178-260 R222W) above, with R16K, W45R counted along it

With GTACTTAA, the binding signal in the experiment with HOXC10 [1] is 11.9 upbm affinity estimate (log intensity, higher = more binding, comparable within an allelic series). Turning to CGGTCCAA, the binding signal in the experiment with CRX is 8.48 upbm affinity estimate (log intensity, higher = more binding, comparable within an allelic series); with PITX2, 7.89 upbm affinity estimate (log intensity, higher = more binding, comparable within an allelic series). For the sequence CACGCGTG, in the experiment with PITX2, the binding signal was 7.84 upbm affinity estimate (log intensity, higher = more binding, comparable within an allelic series). Regarding CGGACCCG, in the experiment with CRX, the binding signal was 8.38 upbm affinity estimate (log intensity, higher = more binding, comparable within an allelic series).

For ATTACGTA, in the experiment with CRX, the binding signal was 10.5 upbm affinity estimate (log intensity, higher = more binding, comparable within an allelic series). For the sequence AATTAGCT, the binding signal is 8.93 upbm affinity estimate (log intensity, higher = more binding, comparable within an allelic series) with HESX1 [2] and 10.4 upbm affinity estimate (log intensity, higher = more binding, comparable within an allelic series) in the experiment with HESX1 [3]. On to CCAGCGCG, for which the binding signal with HESX1 [2] was 6.45 upbm affinity estimate (log intensity, higher = more binding, comparable within an allelic series); in the experiment with HESX1 [3] it was 6.49 upbm affinity estimate (log intensity, higher = more binding, comparable within an allelic series). With ACCACTTA, in the experiment with HOXC10 [4], the binding signal was 10.9 upbm affinity estimate (log intensity, higher = more binding, comparable within an allelic series).

As to CGGGCTCC, the binding signal in the experiment with HOXB9 was 8.02 upbm affinity estimate (log intensity, higher = more binding, comparable within an allelic series).

On to CTAATTGC, for which the binding signal with HESX1 [2] is 8.98 upbm affinity estimate (log intensity, higher = more binding, comparable within an allelic series); with HESX1 [3], 10.9 upbm affinity estimate (log intensity, higher = more binding, comparable within an allelic series). On to CCGCGTCG, for which the binding signal with HESX1 [2] was 6.5 upbm affinity estimate (log intensity, higher = more binding, comparable within an allelic series); in the experiment with HESX1 [3], 6.49 upbm affinity estimate (log intensity, higher = more binding, comparable within an allelic series). Regarding CTTCCGTC, the binding signal with HESX1 [2] was 6.56 upbm affinity estimate (log intensity, higher = more binding, comparable within an allelic series); with HESX1 [3], 6.55 upbm affinity estimate (log intensity, higher = more binding, comparable within an allelic series). Regarding CGCCCGAG, the binding signal with HOXB9 is 8.29 upbm affinity estimate (log intensity, higher = more binding, comparable within an allelic series). Regarding CGAACGCC, in the experiment with CRX, the binding signal is 7.92 upbm affinity estimate (log intensity, higher = more binding, comparable within an allelic series). The same measure, in the same setting: next, CCGGCGCG: 8.33 upbm affinity estimate (log intensity, higher = more binding, comparable within an allelic series).

On to CATGCGCC, for which the binding signal with HOXB9 was 8.7 upbm affinity estimate (log intensity, higher = more binding, comparable within an allelic series). With CCTGGGCC, the binding signal with HOXC10 [4] was 10.1 upbm affinity estimate (log intensity, higher = more binding, comparable within an allelic series); with HOXC10 [1], 9.99 upbm affinity estimate (log intensity, higher = more binding, comparable within an allelic series). Regarding CGGTCGGC, in the experiment with PITX2, the binding signal is 7.99 upbm affinity estimate (log intensity, higher = more binding, comparable within an allelic series). In the case of CGTGCACG, in the experiment with HOXB9, the binding signal was 8.83 upbm affinity estimate (log intensity, higher = more binding, comparable within an allelic series). Still for that read-out and setting: next, CCAGCCAG: 8.47 upbm affinity estimate (log intensity, higher = more binding, comparable within an allelic series). In the case of ACGGGGGC, the binding signal with HOXC9 [5] was 9.65 upbm affinity estimate (log intensity, higher = more binding, comparable within an allelic series); with HOXC9 [6], 9.77 upbm affinity estimate (log intensity, higher = more binding, comparable within an allelic series); with HOXC9 [7], 9.64 upbm affinity estimate (log intensity, higher = more binding, comparable within an allelic series); with HOXC9 [8] it was 9.54 upbm affinity estimate (log intensity, higher = more binding, comparable within an allelic series).

ACACCGGG: the binding signal with HOXC10 [4] was 10.2 upbm affinity estimate (log intensity, higher = more binding, comparable within an allelic series); with HOXC10 [1], 10 upbm affinity estimate (log intensity, higher = more binding, comparable within an allelic series).

As to AGCCCGGG, the binding signal with HOXC9 [5] was 9.48 upbm affinity estimate (log intensity, higher = more binding, comparable within an allelic series); in the experiment with HOXC9 [6], 9.82 upbm affinity estimate (log intensity, higher = more binding, comparable within an allelic series); with HOXC9 [7], 9.63 upbm affinity estimate (log intensity, higher = more binding, comparable within an allelic series); with HOXC9 [8], 9.71 upbm affinity estimate (log intensity, higher = more binding, comparable within an allelic series). As for CCCCCCGG, the binding signal with HOXC10 [4] was 9.81 upbm affinity estimate (log intensity, higher = more binding, comparable within an allelic series); with HOXC10 [1] it was 9.82 upbm affinity estimate (log intensity, higher = more binding, comparable within an allelic series).

These data come from PMC11006913.
